# “And” between values parts separate entries of the source, which are not always exact repeats. Equal entries are not always repeated. A structure can be active in one record and inactive in another. The source made the active and inactive calls. Rule for the calls: active = hit-call score of the fitted dose curve at least 0.9, where 1 is the maximum; inactive = score below 0.9.
# Legend:
# [1] = read-out: Interleukin-8 (IL8), CXCL8 (gene 3576); assay: BSK_BE3C_IL8: BioMAP Diversity Plus: BE3C Assay for Interleukin-8 (IL8) Biomarker Activity (AID 2284280); details: primary human bronchial epithelial cells
# Method in brief: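 IL-8 signal gain, normalised to DMSO vehicle, was scored after a 24 h chemical exposure of primary human bronchial epithelial cells, with detection by ELISA.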
# [2] = read-out: Epidermal growth factor receptor (EGFR), EGFR (gene 1956); assay: BSK_BE3C_EGFR: BioMAP Diversity Plus: BE3C Assay for Epidermal growth factor receptor (EGFR) Biomarker Activity (AID 2284281); details: primary human bronchial epithelial cells
# Method in brief: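 Compound is added to human bronchial epithelial cells, cells incubate 24 h, then EGFR is detected by ELISA. Values reflect positive-direction fitting relative to DMSO.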
# [3] = read-out: KRT18 (gene 3875); assay: BSK_BE3C_Keratin818: BioMAP Diversity Plus: BE3C Assay for Keratin 818 Biomarker Activity (AID 2284282); details: primary human bronchial epithelial cells
# Method in brief: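 Chemicals are added to human lung bronchial epithelial primary cells (BE3C system) and incubated 24 h. Keratin 8/18 is then measured by ELISA, with parallel SRB total-protein staining gauging overt cytotoxicity.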
# [4] = read-out: Plasminogen activator inhibitor-1 (PAI1), SERPINE1 (gene 5054); assay: BSK_CASM3C_PAI1: BioMAP Diversity Plus: CASM3C Assay for Plasminogen activator inhibitor-1 (PAI1) Biomarker Activity (AID 2284284); details: primary human coronary artery smooth muscle cells;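 note: PAI-1 protein level measured by ELISA 24 h after dosing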
# [5] = read-out: Monocyte Chemoattractant Protein-1 (MCP1), CCL2 (gene 6347); assay: BSK_hDFCGF_MCP1: BioMAP Diversity Plus: hDFCGF Assay for Monocyte Chemoattractant Protein-1 (MCP1) Biomarker Activity (AID 2284285); details: primary human foreskin fibroblasts
# Method in brief: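 Human foreskin fibroblasts (hDFCGF system) were exposed to compound and secreted MCP-1 was measured by ELISA after 24 hours. Activity was fitted relative to DMSO. Cytotoxicity was checked by SRB total-protein staining in parallel cultures.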
# [6] = read-out: Vascular cell adhesion molecule 1 (VCAM1), VCAM1 (gene 7412); assay: BSK_IMphg_VCAM1: BioMAP Diversity Plus: IMphg Assay for Vascular cell adhesion molecule 1 (VCAM1) Biomarker Activity (AID 2284286); details: primary human endothelial cells with macrophages
# Method in brief: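 Human venular endothelial cells co-cultured with macrophages; VCAM-1 quantified by ELISA 24 h after dosing, fitted in the positive direction against DMSO. Cytotoxicity was checked in parallel cultures by SRB total-protein staining (0.1% SRB after 10% TCA fixation, 560 nm).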
# [7] = read-out: Intercellular Adhesion Molecule 1 (ICAM1), ICAM1 (gene 3383); assay: BSK_hDFCGF_ICAM1: BioMAP Diversity Plus: hDFCGF Assay for Intercellular Adhesion Molecule 1 (ICAM1) Biomarker Activity (AID 2284287); details: primary human foreskin fibroblasts
# Method in brief: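 Primary human foreskin fibroblasts (hDFCGF system) dosed with chemical; ICAM-1 quantified by ELISA at 24 h relative to DMSO. Parallel SRB total-protein staining to assess overt cytotoxicity.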
# [8] = read-out: CD40, CD40 (gene 958); assay: BSK_IMphg_CD40: BioMAP Diversity Plus: IMphg Assay for CD40 Biomarker Activity (AID 2284288); details: primary human endothelial cells with macrophages
# Method in brief: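 Venular endothelial cells co-cultured with macrophages (human primary), CD40 measured by ELISA 24 h after dosing. Positive-direction fit vs DMSO baseline; cytotoxicity tracked by SRB total-protein staining in parallel cultures.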
# [9] = read-out: Matrix Metallopeptidase 9 (MMP9), MMP9 (gene 4318); assay: BSK_BE3C_MMP9: BioMAP Diversity Plus: BE3C Assay for Matrix Metallopeptidase 9 (MMP9) Biomarker Activity (AID 2284283); details: primary human bronchial epithelial cells
# Method in brief: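 Endpoint is the ELISA MMP-9 signal in human primary bronchial epithelial cultures taken 24 h after chemical dosing. DMSO serves as negative control and baseline, with gain-of-signal fitting.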
# [10] = read-out: TIMP metallopeptidase inhibitor 2 (TIMP2), TIMP2 (gene 7077); assay: BSK_hDFCGF_TIMP2: BioMAP Diversity Plus: hDFCGF Assay for TIMP metallopeptidase inhibitor 2 (TIMP2) Biomarker Activity (AID 2284289); details: primary human foreskin fibroblasts
# Method in brief: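 Primary human foreskin fibroblasts in the hDFCGF system, dosed for 24 h; TIMP-2 level measured by ELISA, fitted in the positive direction against DMSO; cytotoxicity checked in parallel by sulforhodamine B total protein staining.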
compound,measurement,setting,value
OCC(F)(F)C(F)(F)C(F)(F)C(F)F,AC50,[1],14.5 µM (active)
same,outcome,[1],inactive
same,outcome,[2],inactive
same,outcome,[3],inactive
same,outcome,[4],inactive
same,outcome,[5],inactive
same,outcome,[6],inactive
same,outcome,[7],inactive
same,outcome,[8],inactive
C=CC(F)(F)C(F)(F)C(F)(F)C(F)(F)C(F)(F)C(F)(F)C(F)(F)C(F)(F)C=C,outcome,[1],inactive
same,outcome,[2],inactive
same,outcome,[3],inactive
same,outcome,[9],inactive
same,outcome,[4],inactive
same,outcome,[5],inactive
same,outcome,[6],inactive
same,outcome,[8],inactive
same,outcome,[10],inactive
FC(F)(F)C(F)(F)C(F)(F)C(F)(F)C(F)(F)C(F)(F)C(F)(F)I,outcome,[1],inactive
same,outcome,[2],inactive
same,outcome,[3],inactive
same,outcome,[4],inactive
same,outcome,[5],inactive
same,outcome,[6],inactive
same,outcome,[8],inactive
same,outcome,[10],inactive
CCCCC(CC)COP(=O)(O)OCC(CC)CCCC (stereo unspecified),outcome,[1],inactive
same,AC50,[2],26.3 µM (active) and 20 µM (active)
same,outcome,[3],inactive
same,outcome,[4],inactive
same,AC50,[5],32.2 µM (active)
same,outcome,[7],inactive
FC(F)(F)C(F)(F)C(F)(F)C(F)(F)C(F)(F)C(F)(F)CCS,outcome,[1],inactive
same,outcome,[2],inactive
same,outcome,[3],inactive
same,outcome,[4],inactive
same,outcome,[5],inactive
same,outcome,[6],inactive
same,outcome,[7],inactive
same,outcome,[8],inactive
same,outcome,[10],inactive
NC(=O)C(F)(F)C(F)(F)C(F)(F)C(F)(F)F,outcome,[1],inactive
same,outcome,[2],inactive
same,outcome,[3],inactive
same,outcome,[4],inactive
same,outcome,[5],inactive
same,outcome,[6],inactive
same,outcome,[8],inactive
C=C(C)C(=O)OCC(F)(F)C(F)(F)C(F)(F)C(F)(F)C(F)(F)C(F)(F)C(F)(F)F,outcome,[1],inactive
same,outcome,[2],inactive
same,outcome,[3],inactive
same,outcome,[4],inactive
same,outcome,[5],inactive
same,outcome,[6],inactive
same,outcome,[8],inactive
O=C(O)C(F)(F)C(F)(F)OC(F)(F)F,outcome,[1],inactive
same,outcome,[2],inactive
same,outcome,[3],inactive
same,outcome,[4],inactive
same,outcome,[5],inactive
same,outcome,[6],inactive
same,outcome,[7],inactive
same,outcome,[8],inactive
same,outcome,[10],inactive
OCC(F)(F)C(F)(F)C(F)(F)C(F)(F)C(F)(F)C(F)F,outcome,[1],inactive
same,outcome,[2],inactive
same,outcome,[3],inactive
same,outcome,[4],inactive
same,outcome,[5],inactive
same,outcome,[6],inactive
same,AC50,[8],1.79 µM (active)
same,outcome,[8],inactive
FC(F)(Br)C(F)(F)C(F)(F)C(F)(F)C(F)(F)C(F)(F)Br,outcome,[1],inactive
same,outcome,[2],inactive
same,outcome,[3],inactive
same,outcome,[4],inactive
same,outcome,[5],inactive
same,outcome,[6],inactive
same,outcome,[8],inactive
C=CC(=O)OCC(F)(F)C(F)(F)C(F)(F)C(F)(F)C(F)(F)C(F)(F)C(F)(F)F,outcome,[1],inactive
same,outcome,[2],inactive
same,outcome,[3],inactive
same,outcome,[4],inactive
same,outcome,[5],inactive
same,outcome,[6],inactive
same,AC50,[8],6.54 µM (active)
same,outcome,[8],inactive
O=C(O)C(F)(F)C(F)(F)C(F)(F)C(F)(F)C(F)(F)C(F)(F)C(F)(F)C(F)(F)Cl,AC50,[1],38 µM (active) and 30 µM (active)
same,AC50,[2],13.6 µM (active) and 11.5 µM (active)
same,AC50,[3],48.7 µM (active) and 56 µM (active)
same,outcome,[4],inactive
same,AC50,[5],44.4 µM (active) and 47 µM (active)
same,AC50,[6],48.5 µM (active) and 45.7 µM (active)
same,AC50,[7],14.1 µM (active) and 8.21 µM (active)
same,AC50,[8],44.5 µM (active) and 46.5 µM (active)
CC(C)(C)C(=O)CC(=O)C(F)(F)C(F)(F)C(F)(F)F,outcome,[1],inactive
same,outcome,[2],inactive
same,outcome,[3],inactive
same,outcome,[4],inactive
same,outcome,[5],inactive
same,outcome,[6],inactive
same,outcome,[8],inactive
same,outcome,[10],inactive
FC(F)(F)C(F)(F)C(F)(F)C(F)(F)C(F)(F)C(F)(F)CC1CO1 (stereo unspecified),outcome,[1],inactive
same,outcome,[2],inactive
same,outcome,[3],inactive
same,outcome,[4],inactive
same,outcome,[5],inactive
same,outcome,[6],inactive
same,outcome,[8],inactive
same,outcome,[10],inactive
